Screening data deposited in PubChem BioAssay by National Center for Advancing Translational Sciences (NCATS).
This is a sample that favours compounds with a hit; in the whole collection about 0.55% have one here.
EPAC1 ag – qHTS for Agonist of cAMP-regulated guanine nucleotide exchange factor 3 (EPAC1): primary screen; AID 720707, 2013; EPAC1 agonist qHTS, biochemical assay; response scale: 100% = response to 6.5 mM cAMP; Potency, µM (series often up to 154 µM), for inactives: at the highest dose activation, actives largely listed as activators; 0.073% of 360,000 active; also: nearly all actives have a fitted effect of over 60% in size
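Nucleotide exchange by EPAC1 (100 nM) on Rap1B–BODIPY-GDP (250 nM) in the presence of 50 uM GDP is tracked fluorescently at 480/540 nm over 30 min. Signals are normalized to a 6.5 mM cAMP control.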
EPAC2 antagonist – qHTS for Antagonist of cAMP-regulated guanine nucleotide exchange factor 2 (EPAC2): primary screen. Rap guanine nucleotide exchange factor 4 (Homo sapiens), Q8WZA2. EPAC2 GEF exchange of Rap1B-BODIPY-GDP, fluorescence. Potency, µM (series often up to 114 µM), without a hit: at the highest dose activity, negative = inhibition, hits mostly inhibitors. 0.18% of 360,000 active. AID 720708, 2013; also: % is scaled to controls: 0 for no effect and ±100 for the full control effect; nearly all actives have a fitted effect of over 45% in size
Target sequence (Q8WZA2 whole entry, looked up): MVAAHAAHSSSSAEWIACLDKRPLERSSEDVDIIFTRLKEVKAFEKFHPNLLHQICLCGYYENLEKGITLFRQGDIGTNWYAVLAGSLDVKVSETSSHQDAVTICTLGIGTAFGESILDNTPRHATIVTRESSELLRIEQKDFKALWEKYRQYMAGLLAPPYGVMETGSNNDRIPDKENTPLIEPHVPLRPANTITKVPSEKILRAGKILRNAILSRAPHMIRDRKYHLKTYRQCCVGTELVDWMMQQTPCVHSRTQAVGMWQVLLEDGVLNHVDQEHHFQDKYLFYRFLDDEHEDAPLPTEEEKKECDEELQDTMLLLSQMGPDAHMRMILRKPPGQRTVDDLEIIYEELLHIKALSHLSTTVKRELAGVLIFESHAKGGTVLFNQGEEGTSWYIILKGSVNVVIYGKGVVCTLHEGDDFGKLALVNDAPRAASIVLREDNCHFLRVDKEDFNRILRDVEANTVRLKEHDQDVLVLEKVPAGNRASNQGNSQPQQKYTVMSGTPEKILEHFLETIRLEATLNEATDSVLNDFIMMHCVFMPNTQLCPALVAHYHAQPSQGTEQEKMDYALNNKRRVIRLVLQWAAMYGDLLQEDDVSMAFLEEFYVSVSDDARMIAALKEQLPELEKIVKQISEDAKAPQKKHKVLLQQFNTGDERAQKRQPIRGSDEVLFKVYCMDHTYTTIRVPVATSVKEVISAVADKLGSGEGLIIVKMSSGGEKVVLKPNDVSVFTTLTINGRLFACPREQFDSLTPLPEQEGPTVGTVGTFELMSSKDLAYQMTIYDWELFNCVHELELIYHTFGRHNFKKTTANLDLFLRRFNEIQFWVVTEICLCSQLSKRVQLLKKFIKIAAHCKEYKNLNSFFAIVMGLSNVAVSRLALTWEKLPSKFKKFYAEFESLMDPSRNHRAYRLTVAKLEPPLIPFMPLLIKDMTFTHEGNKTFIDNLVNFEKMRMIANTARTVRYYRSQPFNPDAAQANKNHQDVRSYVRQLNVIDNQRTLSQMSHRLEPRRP
EPAC1 antag – qHTS for Antagonist of cAMP-regulated guanine nucleotide exchange factor 3 (EPAC1): primary screen | Rap guanine nucleotide exchange factor 3 (Homo sapiens), O95398 | EPAC1 GEF assay, Rap1b-BODIPY-GDP exchange fluorescence | Potency, µM (doses to about 115 µM), for the others: top-dose activity change, negative = inhibition, usual class: inhibitors | 0.14% of 360,000 active | AID 720709, 2013;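 also: plate controls were vehicle for no effect and positive control for full effect; nearly all actives have a fitted effect of over 50% in size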
USP1 inh – Inhibitors of USP1/UAF1: Primary Screen; Ubiquitin carboxyl-terminal hydrolase 1 (Homo sapiens), O94782; recombinant USP1/UAF1, Ub-Rhodamine cleavage fluorescence; Potency, µM (highest dose often 57.1 µM), for the others: at the highest dose activity change, negative = inhibition, hits mostly inhibitors; 0.23% of 390,000 active; also: % is scaled to controls: 0 for no effect and ±100 for the full control effect; nearly all actives have a fitted effect of over 60% in size
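High-throughput fluorogenic screen: 1nM USP1/UAF1 complex, Ub-Rho substrate 150nM final, 50mM HEPES pH 7.8 with 0.5mM EDTA, 0.1 mg/ml BSA, 1mM TCEP and 0.01% Tween-20.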
EPAC2 ag – qHTS for Agonist of cAMP-regulated guanine nucleotide exchange factor 4 (EPAC2): primary screen. 0.079% of 360,000 active. Potency, µM (top dose mostly 154 µM), for the others: at the highest dose activation, most hits filed as activators. Rap guanine nucleotide exchange factor 4 (Homo sapiens), Q8WZA2. AID 720711, 2013. EPAC2 activation, biochemical qHTS; response scale: 100% = 6.5 mM cAMP response; also: nearly all actives have a fitted effect of over 50% in size
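Guanine nucleotide exchange by EPAC2 is measured as reduced fluorescence of BODIPY-GDP once it is released from 250 nM Rap1B. Plates are read kinetically for 30 min at room temperature; results are scaled to 6.5 mM cAMP.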
GLP1R cytotox – qHTS of GLP-1 Receptor Inverse Agonists: Cytotox Screen; HEK293 cAMP-luciferase reporter cells, luminescence, 24 h; Potency, µM (top dose mostly 38.3 µM), for the others: at the highest dose activity change, negative = inhibition, usual class: inhibitors; 0.13% of 410,000 active;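 also: loss of luciferase light is scored as toxicity; % is scaled to controls: 0 for no effect and ±100 for the full control effect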
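Luminescence readout: signal drop marks cytotoxicity. Plated cells grew 12 h at 37 °C, 5% CO2, received 23 nL compound for 24 h, then got luciferase reagent, read after 12 min at RT.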
The depositor's hits bear a star; i = inactive; ? = inconclusive; / = no result shown. Calls follow the shape of the dose curve; as a rule, active = well fitted curve in the direction sought with a large enough effect; inconclusive = small, poorly fitted or top-dose-only effect, or another doubt; inactive = no such curve, though single readings can be large; an effect the other way counts as inactive or inconclusive. Potency is read from the fitted curve at half-maximal effect.

SMILES	EPAC1 ag	EPAC2 antagonist	EPAC1 antag	USP1 inh	EPAC2 ag	GLP1R cytotox
O=C(O)CCCCCN1C(=O)/C(=C/c2cn(-c3ccccc3)nc2-c2cccs2)SC1=S	89.1µM*	65.9%	50.0%	?	23.8%	-60.6%
COc1ccc(/C=C2/C(=O)N(CC3CCCO3)C(=S)N2C)c(OC)c1 (centres undefined)	-284.7%	451.3%	50.1µM*	56.1%	i	8.4%
Cc1ccc(S(=O)(=O)N2C(c3ccc(Cl)c(Cl)c3)CC=C(C(=O)O)C2c2ccc(Cl)cc2)cc1 (centres undefined)	12.5%	63.1µM*	-10.4%	/	-7.0%	-23.7%
NC1=C(Cl)C(=O)c2ccc(S(N)(=O)=O)cc2C1=O	4.6%	?	?	1.26µM*	4.9%	?
COc1ccc(NC(=O)Cn2nc(-c3ccccc3)c3cnc4ccc(C)cc4c32)cc1	/	/	/	0.8%	/	20.6%
CCC(=O)N1CCN(c2ccc(NC(=O)c3ccc([N+](=O)[O-])o3)cc2Cl)CC1	7.1%	-8.0%	-28.0%	0.0%	14.1%	?
O=C1/C(=C\c2cc(Cl)c(O)c(Cl)c2)SC(=S)N1Cc1ccccc1	-8.2%	91.9%	269.9%	3.98µM*	?	11.0%
C=CCn1c(=O)/c(=C/c2ccc(C)o2)s/c1=C(/C#N)C(=O)c1ccccc1	6.8%	58.5%	4.4%	?	100µM*	25.6%
CCCOc1ccc(NC(=O)CC2C(=O)N(c3cccc(OC)c3)C(=O)N2Cc2cccs2)cc1 (centres undefined)	/	/	/	?	/	-4.7%
NC1=C(Cl)C(=O)c2ccccc2C1=O	7.1%	-6.8%	-17.4%	?	-1.0%	?
CCCc1nn2c(=O)cc(COC(=O)c3ccccc3NC(=O)C3CCCCC3)nc2s1	/	/	/	-5.6%	/	16.2%
CCN1CCN(c2cc(C)c3cc(NC(=O)c4cc(Br)ccc4Cl)ccc3n2)CC1	/	/	/	-14.6%	/	?
CCOC(=O)c1cc(-c2ccc(/C=C3/C(=O)N(c4ccc(C(=O)O)cc4)N=C3C)o2)ccc1Cl	6.6%	2.6%	35.5µM*	-25.3%	1.9%	-2.1%
C[n+]1ccc(/C=N/Nc2nc(Cl)c(C#N)c(Cl)c2Cl)cc1	-4.3%	-21.6%	-16.1%	-3.7%	-1.8%	10µM*
CCN(CC(=O)NC(=O)NCc1ccco1)Cc1ccccc1	6.7%	3.1%	-10.5%	-15.7%	1.9%	-3.3%
Cc1ccc(-c2c(C)n3c4c(=O)n(C)c(=O)n(C)c4nc3n2-c2cccc(O)c2)cc1	/	/	/	-9.2%	/	-4.9%
COc1ccc(C2=C(C)C(=O)N(Cc3ccc(C(=O)NCc4cccc(C)c4)cc3)S2(=O)=O)cc1	/	/	/	-13.1%	/	-13.8%
CCN(CC(=O)NC(=O)NCc1ccco1)Cc1nc2ccccc2c(=O)[nH]1	3.1%	-2.9%	-16.1%	1.1%	13.4%	11.2µM*
Cc1cc(C)cc(NC(=O)CC(C)n2nc(C)cc2C)c1 (centres undefined)	/	/	/	5.2%	/	8.8%
CN1CCCc2cc(C=O)ccc21	0.0%	2.9%	-28.4%	-14.1%	-6.0%	-14.6%
O=C1/C(=C/c2cccs2)CCC/C1=C\c1cccs1	15.9%	-3.0%	-8.1%	-7.4%	7.5%	-17.3%
Cc1ccc(Sc2ccc(N3CCCC(C(=O)Nc4ccc(F)c(Cl)c4)C3)nn2)cc1 (centres undefined)	/	/	/	-26.6%	/	6.1%
CCOc1ccc(C(=O)Nc2nnc(SCc3cc(=O)c4cc(C)ccc4[nH]3)s2)cc1	/	/	/	8.9%	/	-13.2%
Cc1ccc(Cl)cc1N1CCN(C(=O)c2ccc(CS(=O)c3ccccc3)o2)CC1 (centres undefined)	/	/	/	-13.5%	/	?
CCOc1ccccc1NC(=O)N1CCN(C)c2ncccc21	/	/	/	-21.6%	/	-1.5%
SMILES	EPAC1 ag	EPAC2 antagonist	EPAC1 antag	USP1 inh	EPAC2 ag	GLP1R cytotox
COc1ccc(NC(=O)NS(=O)(=O)c2ccc(C)cc2)cn1	100µM*	27.4%	109.2%	?	11.5%	15.1%
Cc1ccccc1NC(=O)c1c(NC(=O)Cc2ccccc2)sc2c1CCC2	/	/	/	25.2%	/	10.5%
CCOc1cccc(C(=O)Nc2ccc3oc(Cc4ccc(Cl)cc4)nc3c2)c1	6.2%	-2.1%	-10.7%	-29.2%	7.94µM*	-28.9%
Cc1ccc(CNC(=O)CCCn2c(=O)c3ccccc3n(Cc3ccccc3C)c2=O)cc1	/	/	/	-22.9%	/	-3.8%
O=C(Nc1ccc2oc(Cc3ccc(Cl)cc3)nc2c1)c1cccnc1	11.5%	2.1%	-15.8%	-6.7%	3.8%	-9.3%
COc1ccccc1CN1C(=O)CN(C2CCCCCC2)C(=O)C1c1ccc(C)cc1 (centres undefined)	/	/	/	-13.8%	/	-6.4%
Cn1c(=O)oc2cc(S(=O)(=O)N3CCCC(C(=O)NCc4ccc(F)cc4)C3)ccc21 (centres undefined)	/	/	/	-9.7%	/	1.0%
CCOC(=O)c1c(CSc2ccccc2)n(C)c2cc(Br)c(OCC(O)CNC(CO)(CO)CO)cc12 (centres undefined)	6.9%	39.8µM*	-10.9%	?	?	?
COCCn1c2nc(=O)n(-c3ccccc3)c(=O)c-2nc2ccccc21	89.1µM*	i	212.6%	28.2µM*	89.1µM*	320.6%
Cc1ccc(S(=O)(=O)N2[C@@H](c3ccc(Cl)cc3)C(C(=O)O)=CC[C@H]2c2ccc(Cl)c(Cl)c2)cc1	0.8%	?	?	-30.5%	-2.2%	-25.5%
O=C(Nc1ccc(F)cc1)c1oc2ccccc2c1NC(=O)C1CCCCC1	/	/	/	-14.5%	/	4.2%
Cc1ccc2nc(/C(C#N)=C/c3ccc(-c4ccccc4C(=O)O)o3)[nH]c2c1	24.3%	4.5%	1.5%	31.6µM*	17.1%	142.3%
CCOc1cc(/C=C2\C(=N)N3N=C(S(C)(=O)=O)SC3=NC2=O)ccc1OCCOc1cccc(OC)c1	1.9%	-21.1%	50.1µM*	?	-7.4%	-10.6%
COc1cccc2c1C(=O)c1c(O)c3c(c(O)c1C2=O)C[C@@](O)(C(=O)CO)C[C@@H]3O[C@H]1C[C@H](N)[C@H](O)[C@H](C)O1	?	75.8%	5.6%	31.6µM*	5.5%	?
CC(/C=C1\SC(=S)N(CCC(=O)Nc2cccc(C(=O)O)c2)C1=O)=C\c1ccccc1	27.7%	?	79.4µM*	-20.8%	6.2%	8.8%
N=C(N)c1ccc(N=Nc2c(O)ccc3c2[nH]c2ccccc23)cc1	?	50.1µM*	39.8µM*	?	?	?
COc1ccc(/C=N/NC(=O)c2cc(O)c(O)c(O)c2)cc1Cn1cc([N+](=O)[O-])cn1	3.1%	-5.5%	31.6µM*	-15.8%	1.3%	-24.4%
Oc1c(Cl)cc(Cl)cc1CNc1nccs1	1.1%	-8.5%	5.1%	-21.0%	3.2%	8.4%
